Compound activity from PubChem BioAssay.
An excerpt weighted towards active compounds, which were near 7.3% of everything screened.
p53 reactivation: restores transcriptional activity of mutant p53 | H1299 p53-A138V BP100-luciferase reporter, luminescence, 24 h | Potency, µM (top dose mostly 92.2 µM), inactives show at the highest dose activity change, positive = activation, hits mostly activators | 0.063% of 320,000 active; note: % of control where 0% means no effect; nearly all actives have a fitted effect of over 45% in size
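p53-null H1299 cells stably carrying temperature-sensitive p53-A138V and a BP100-luciferase reporter were pinned with compounds (4-point, 1:5 series) and held 24 hrs at 37 deg C. Luminescence was read 10 min after detection reagent.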
SMN2 splice enh: SMN2 splice variant enhancement. HEK293 SMN2-luciferase splicing reporter, luminescence, 30-36 h. Potency, µM (highest dose often 46.1 µM), without a hit: top-dose activity change, positive = activation, usual class: activators. 2.8% of 210,000 active. AID 1458; note: % of control where 0% means no effect; nearly all actives have a fitted effect of over 55% in size
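HEK293 cells carry an SMN2 […]–luciferase reporter in which exon 7 inclusion puts luciferase in frame. Cells were plated 10-12 h before compound addition, then incubated 30-36 h at 37C. ONE-Glo luminescence was read; sodium butyrate at 4.5 mM final served as control.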
Rab9 prom act: activates the Rab9 promoter. AID 485297. 2.8% of 320,000 active. Potency, µM (doses to about 9.22 µM), inactives show at the top dose activation, negative = inhibition, hits mostly activators. Huh7 Rab9 promoter-luciferase reporter, luminescence, 24 h; note: % of control where 0% means no effect; nearly all actives have a fitted effect of over 60% in size
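Quantitative HTS format; Huh7 Rab9-luciferase reporter cells (1500/well) receive compound 2 h post-plating, incubate 24 h at 37 °C, then get luciferase reagent for 10 min before luminescence reading.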
NPC1 prom act: NPC1 promoter activation. Huh7 NPC1 promoter luciferase reporter, 24 h. Potency, µM (series often up to 9.22 µM), inactives show at the top dose activation, usual class: activators. 2.4% of 320,000 active. AID 485313; note: % of control where 0% means no effect; nearly all actives have a fitted effect of over 60% in size
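In 1536-well qHTS, Huh7 cells harboring an NPC1 promoter–luciferase construct received compound for 24 h; activation was quantified by luminescence following luciferase reagent addition.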
ELG1 genotox: induces genotoxicity in HEK293T cells with luciferase-tagged ELG1; HEK293T ELG1-luciferase reporter, luminescence, 16 h; Potency, µM (doses to about 46 µM), without a hit: at the top dose activity change, positive = activation, actives largely listed as activators; 1.3% of 330,000 active; note: % of control where 0% means no effect; nearly all actives have a fitted effect of over 60% in size
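ELG1-luciferase HEK293T cells, 2,000/well; compound pinned in; 16 hr, 37 °C, 5% CO2; ONE-Glo, 30 min RT; luminescence on CCD imager.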
FLuc counter: counter-screen for miR-21 project: firefly luciferase inhibitors or activators. AID 588342. 6.9% of 360,000 active. P08659. purified FLuc, Km substrates, luminescence inhibition. Potency, µM (series often up to 57.5 µM), without a hit: at the top dose activity change, negative = inhibition, hits mostly inhibitors;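 note: plate controls were vehicle for no effect and reference inhibitor for full effect; nearly all actives have a fitted effect of over 55% in size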
Target sequence (P08659 whole entry, looked up): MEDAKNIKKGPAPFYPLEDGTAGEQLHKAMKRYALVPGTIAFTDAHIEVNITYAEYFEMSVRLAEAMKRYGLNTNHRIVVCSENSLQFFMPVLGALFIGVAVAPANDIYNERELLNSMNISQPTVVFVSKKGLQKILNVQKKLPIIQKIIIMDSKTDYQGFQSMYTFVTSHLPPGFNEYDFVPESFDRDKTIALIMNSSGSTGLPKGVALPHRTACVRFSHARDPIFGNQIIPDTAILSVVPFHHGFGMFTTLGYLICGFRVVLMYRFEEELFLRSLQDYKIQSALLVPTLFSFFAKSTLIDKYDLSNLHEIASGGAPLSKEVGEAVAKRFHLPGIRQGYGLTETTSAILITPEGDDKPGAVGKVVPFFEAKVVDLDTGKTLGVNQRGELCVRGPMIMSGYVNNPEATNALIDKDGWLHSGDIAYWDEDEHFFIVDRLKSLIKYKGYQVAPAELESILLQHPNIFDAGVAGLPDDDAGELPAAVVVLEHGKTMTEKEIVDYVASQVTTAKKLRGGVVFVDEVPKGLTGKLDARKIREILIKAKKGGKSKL
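Purified P. pyralis luciferase, 10 nM final, with Km-level 10 uM D-luciferin and 10 uM ATP in 50 mM Tris acetate pH 7.5, 10 mM Mg acetate, 0.01% Tween-20, 0.05% BSA; 6-point qHTS titration about 60 µM downward; luminescence read.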
* marks the source's active call; other numbers are inactive results; ? = inconclusive; . = not tested or not shown; [ ] = another dose, or the depositor's remark. Calls come from the whole dose curve; as a rule, active = well fitted curve in the direction sought with a large enough effect; inconclusive = small, poorly fitted or top-dose-only effect, or another doubt; inactive = no such curve, though single readings can be large; an effect the other way counts as inactive or inconclusive. Potency is the fitted concentration of half-maximal effect.

SMILES	p53 reactivation	SMN2 splice enh	Rab9 prom act	NPC1 prom act	ELG1 genotox	FLuc counter
Cc1nc(C)c(-c2csc(Nc3ccc(S(N)(=O)=O)cc3)n2)s1	-79%	.	-2%	-8%	3%	-4%
O=C(CSc1nnc(-c2ccncc2)o1)Nc1ccccc1Cl	?	?	27%	11%	?	-1%
O=C(Nc1cccc(Cl)c1)c1ccc2c(c1)CCN2S(=O)(=O)c1ccccc1	.	-7%	.	.	.	3%
Cc1cccc(N(CC(O)CON=C2c3ccccc3-c3ccccc32)S(C)(=O)=O)c1 (stereo unspecified)	-5%	-16%	0%	-1%	-11%	1%
N#Cc1ccsc1NC(=O)COc1ccc(-c2nnco2)cc1	13%	?	?	?	?	15µM*
Cc1oc(-c2cccc(Cl)c2)nc1CS(=O)(=O)CC(=O)NC1CCCC1	-6%	.	-5%	-5%	-3%	1%
COc1ccc(-c2noc(-c3ccc(Cl)cc3)n2)cc1	4%	11µM*	?	2.5µM*	5.6µM*	2.1µM*
CCOC(=O)c1sc(N/N=C/c2ccc(N(C)C)cc2)nc1C	.	.	?	25%	13%	11µM*
Cc1cccn2cc(CNc3ccccc3)nc12	?	22µM*	?	?	21µM*	?
COc1cccc(NC(=O)c2cccs2)c1	?	13µM*	?	?	16µM*	17µM*
CC(Sc1nccn1C)C(=O)Nc1ccccc1 (stereo unspecified)	-7%	.	6%	-2%	0%	1%
O=C(Nc1cccc(-c2nc3cccnc3s2)c1)c1cccnc1Cl	4%	.	23%	22%	-7%	17µM*
Brc1ccccc1-c1nnc(-c2cccnc2)o1	?	2%	?	?	18µM*	15µM*
CC(Sc1nc2ccccc2o1)C(=O)O (stereo unspecified)	?	-19%	4%	-3%	?	15µM*
O=C(Nc1ccc(-c2cn3ccccc3n2)cc1)c1ccco1	?	11µM*	3.2µM*	2.8µM*	?	2.4µM*
CC(=O)c1c(C)[nH]c(C(=O)Nc2ccc(Cl)cc2F)c1C	?	.	2.8µM*	1.8µM*	?	9.5µM*
O=C(Nc1nc(=O)c2ccccc2s1)c1ccccc1	?	43%	20%	0%	7.3µM*	4.3µM*
CCOC(=O)c1ccc(Nc2nc(=O)c3cccnc3s2)cc1	7%	10µM*	4.5µM*	3.5µM*	5%	?
Cc1cc(-c2nnc(SCC(=O)Nc3ccccc3C(F)(F)F)o2)c(C)n1-c1ccccc1	?	-22%	7%	25%	?	-18%
Cc1ccc(Sc2ccc(N)cn2)cc1	4%	.	6%	13%	5%	?
CN(C)c1ccc(N=Cc2nc(-c3ccccc3)oc2OC(=O)c2cccc(Br)c2)cc1	?	16µM*	28%	?	?	?
Cc1ccc(NC(=O)CSc2nc3ccc(NC(=O)c4ccco4)cc3s2)c(C)c1	.	.	.	.	.	-18%
Cc1nc(Nc2cccc(F)c2)c2oc3ccccc3c2n1	4%	.	-2%	-2%	2%	-14%
C=CCn1c(C)cc(C(=O)CSc2nnc(C3CC3)n2C2CC2)c1C	?	.	15%	17%	11%	3µM*
CCOC(=O)c1sc2ccccc2c1S(=O)(=O)N1CCN(c2cccc(C)c2)C(C)C1 (stereo unspecified)	.	.	.	.	.	4%
SMILES	p53 reactivation	SMN2 splice enh	Rab9 prom act	NPC1 prom act	ELG1 genotox	FLuc counter
Cn1c(N=NC(=O)c2ccccc2)c(O)c2ccccc21	?	1.3µM*	0.56µM*	0.71µM*	?	0.85µM*
CN1C(=O)/C(=C/c2cc3c(cc2Br)OCO3)NC1=S	-2%	-18%	0%	-18%	4%	-6%
CCOCCCNC(=O)Cn1nc(Cc2ccncc2)c2ccccc2c1=O	-4%	.	-5%	-1%	-1%	-2%
Cc1ccc2nc(CN3CCN(C(=O)Nc4cccc(C)c4C)CC3)oc2c1	.	.	.	.	.	0%
COc1ccc2c(c1)NC(=O)CC(c1ccccc1)=N2	6%	-2%	26%	?	16µM*	?
C1CCOC1	.	-2%	.	.	.	.
Cc1cc(/C=C(\C#N)C(=O)NCc2cccs2)c(C)n1-c1ccccc1F	?	-29%	3.5µM*	3.5µM*	?	2.1µM*
COc1ccc(-c2cc3nc4c(c(=O)n3[nH]2)CCC4)cc1	?	10µM*	2.8µM*	?	?	4.3µM*
COc1cccc(C(=O)Nc2ccc3nc4n(c(=O)c3c2)CCCC4)c1	27%	.	?	26%	0%	17µM*
CC1=CC2=NC(=O)/C(=C\c3cc(C)n(-c4ccccc4F)c3C)C(=N)N2O1	6%	-6%[1.84 µM]	-4%	-1%	-2%	6µM*
CCCc1nn(C)c(C(=O)Nc2cccc(Cl)c2)c1Cl	?	-22%	?	26%	?	21µM*
COc1cc2[nH]c(=O)n(C3CCCCC3)c(=O)c2cc1OC	1%	?	-2%	0%	-1%	-3%
O=C(COc1ccccc1)N(Cc1cccnc1)c1nc2ccc(Cl)cc2s1	.	.	.	.	.	7%
Cn1nccc1C(=O)OCC(=O)Nc1nc(-c2ccccc2)cs1	?	10%	11%	11%	?	?
COc1ccc2oc(-c3ccc(C)c(NC(=O)c4ccc5c(c4)OCCO5)c3)nc2c1	.	29%	.	.	.	?
Cc1cccc(CNC(=O)C(=O)Nc2ccccc2C)c1	.	6%	.	.	.	-5%
O=C(COc1ccccc1)Nc1ccccc1C(=O)OCc1cc(=O)n2nc(C3CC3)sc2n1	.	.	.	.	.	21µM*
CCN(CC)C(=O)c1sc2c(c1C)c(=O)n(-c1ccc(Cl)c(Cl)c1)c(=O)n2CC(=O)Nc1cccc(OC)c1	.	.	.	.	.	-4%
C=Cc1c(C)/c2[n-]/c1=C\c1[n-]c(c(CC)c1C)/C=c1\[n-]c3c(c1C)C(=O)C(C(=O)[O-])C=3c1[n-]c(c(C)c1CCC(=O)[O-])\C=2.[Cu].[Na+].[Na+] (stereo unspecified)	.	-17%	.	.	.	.
COc1ccc(C(=O)/C=C/N(C)C)cc1	-1%	25%	14%	5%	11%	-20%
Cc1ccc(OC(C)C(=O)Nc2cc(C)on2)cc1 (stereo unspecified)	8%	.	-1%	-1%	-8%	19µM*
COc1ccc(/C=N/NC(=O)c2[nH]ncc2Br)c(OC)c1	23%	25%	-8%	1%	26µM*	2.4µM*
Cc1ccc2nc(-c3ccc(NC(=O)c4ccc(N)cc4)c(S(=O)(=O)O)c3)sc2c1	.	4µM*	.	.	.	.
